The values that follow come from PubChem BioAssay (NCATS).

The nature of test [1]: Quantitative High-Throughput drug screen in 47 multiple myeloma cell lines against the NCATS MIPE library collection: PE2_PLB cell viability assay (AID 1919869). Note: nearly all actives have a fitted effect of over 35% in size. In outline:
(§1)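 Cells were exposed to library compounds for 48 hours, after which ATP was measured by CellTiter-Glo. Signal was taken as median relative luminescence units.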

A short description of test [2]: Quantitative High-Throughput drug screen in 47 multiple myeloma cell lines against the NCATS MIPE library collection: PCM6_Riken cell viability assay (AID 1919870). Note: nearly all actives have a fitted effect of over 30% in size. In outline:
as §1

The nature of test [3]: Quantitative High-Throughput drug screen in 47 multiple myeloma cell lines against the NCATS MIPE library collection: RPMI8226_ATCC cell viability assay (AID 1919871). Note: nearly all actives have a fitted effect of over 30% in size. In outline:
as §1

Test [4] in a line: Quantitative High-Throughput drug screen in 47 multiple myeloma cell lines against the NCATS MIPE library collection: KMS11_JCRBsus cell viability assay (AID 1919873). Note: nearly all actives have a fitted effect of over 50% in size. In outline: as §1
Test [5] can be described thus: Quantitative High-Throughput drug screen in 47 multiple myeloma cell lines against the NCATS MIPE library collection: KMS28BM_JCRB cell viability assay (AID 1919874). Note: nearly all actives have a fitted effect of over 35% in size. An outline of the steps: as §1
Test [6] is described as follows: qHTS drug screen for cell cycle checkpoint inhibitors in PARPi-resistant BRCA-mutant ovarian cancer cell lines. (AID 1963452; calls by dose curve). The settings on record: PEO1/OlaR viability, CellTiter-Glo luminescence, 96 h; for Z-AUC: stronger effect = lower value. An outline of the steps:
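PEO1, PEO4 and PEO1/OlaR ovarian cancer cells, 600 per well, exposed 96 h at 37C to a dilution series. Viability read by CellTiter-Glo luminescence, normalized to DMSO and empty wells; activity summarized as Z-AUC.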

The nature of test [7]: qHTS for identification of novel therapeutic agents for treatment of microphthalmiaassociated transcription factor (MiT) renal cell carcinoma (RCC) (AID 1963991; calls by dose curve). The conditions noted are these: CellTiter-Glo, 48 h; for Potency: active = Z-AUC below -0.8 in all three lines; for z-score: stronger effect = lower value. An outline of the steps:
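Three TFE3-fusion RCC lines (UOK109, UOK124, UOK145), 500 cells/well in complete medium, were treated with MIPE 4.0 compounds for 48 hours at 37 C. Viability was by CellTiter-Glo luminescence, normalized to DMSO (100%) and empty wells (0%); curves fitted over 11 concentrations.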

Test [8] in a line: Quantitative High-Throughput drug screen in 47 multiple myeloma cell lines against the NCATS MIPE library collection: OPM2_DSMZ cell viability assay (AID 1919872). Note: nearly all actives have a fitted effect of over 30% in size. In outline:
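Myeloma cells (500 per well) were exposed to MIPE 4.0 compounds by pin transfer and incubated 48 hours at 37C, 5% CO2. Viability was read as ATP by CellTiter-Glo luminescence, normalised to DMSO (100%) and media-only (0%) wells.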

Test [9] in a line: qHTS profiling for inhibitors of Plasmodium falciparum proliferation (AID 504749).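 For activity, negative = inhibition: 0% = DMSO vehicle and full inhibition = artemisinin control.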 Note: nearly all actives have a fitted effect of over 60% in size. The conditions noted are these: P. falciparum in erythrocytes, SYBR Green DNA, 72 h; at 28.7 µM (top of the series); parasite line A. In outline:
(§2)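 Each compound contacts P. falciparum-infected red blood cells for 72 h at 37 C; lysis buffer (Tris, EDTA, saponin, Triton X, SYBR Green I) is added and fluorescence measured next morning; values normalized to controls.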
Background: Quantitative high-throughput screening tests each substance at several concentrations.

The subject of another test is 3D7. The test is described as above. The settings on record: P. falciparum in erythrocytes, SYBR Green DNA, 72 h; series mostly up to 28.7 µM. In outline: as §2
A further test has as its system 7G8. The test is described as above. The conditions noted are these: P. falciparum in erythrocytes, SYBR Green DNA, 72 h; series mostly up to 28.7 µM. In outline:
as §2

The next test relates to AA1029. Described as above. The conditions noted are these: P. falciparum in erythrocytes, SYBR Green DNA, 72 h; series mostly up to 28.7 µM. In outline: as §2
The subject of the next test is AS120. The description is as above. The settings on record: P. falciparum in erythrocytes, SYBR Green DNA, 72 h; series mostly up to 28.7 µM. An outline of the steps:
as §2

In the next test the test system is ATS95. Described as above. The conditions noted are these: P. falciparum in erythrocytes, SYBR Green DNA, 72 h; series mostly up to 28.7 µM. An outline of the steps:
as §2

Another test relates to C2A. The description is as above. The settings on record: P. falciparum in erythrocytes, SYBR Green DNA, 72 h; series mostly up to 28.7 µM. An outline of the steps: as §2
The subject of a further test is CP185. The description is as above. The conditions noted are these: P. falciparum in erythrocytes, SYBR Green DNA, 72 h; series mostly up to 28.7 µM. In outline: as §2
In another test the test system is CP191. The test is described as above. The conditions noted are these: P. falciparum in erythrocytes, SYBR Green DNA, 72 h; series mostly up to 28.7 µM. In outline: as §2
The test system of the next test is CP192. The description is as above. The settings on record: P. falciparum in erythrocytes, SYBR Green DNA, 72 h; series mostly up to 28.7 µM. In outline:
as §2

The mark [10] stands for this setting: measured here: PEO1 parental Z-AUC.
Setting [11] is: TFE3-RCC UOK109 viability, measured here: UOK109 Z-AUC.
Where [12] appears, read: TFE3-RCC viability, measured here: UOK124 Z-AUC.
Setting [13] is: TFE3-RCC viability, measured here: UOK145 Z-AUC.

Records with an inconclusive call do not appear. Active and inactive are the calls of the source. Unless noted, calls come from the whole dose curve; as a rule, active = well fitted curve in the direction sought with a large enough effect; inconclusive = small, poorly fitted or top-dose-only effect, or another doubt; inactive = no such curve, though single readings can be large; an effect the other way counts as inactive or inconclusive.
Potency is the fitted concentration of half-maximal effect.

Turning to `CC[C@@H]1C(=O)N(C)c2cnc(Nc3ccc(C(=O)NC4CCC(N5CCN(CC6CC6)CC5)CC4)cc3OC)nc2N1C(C)C` (stereo partly drawn), the Potency in [1] was 8.33 µM (active); in [2], 1.87 µM (active); in [3], 8.33 µM (active); in test [4], 0.0296 µM (active); in test [5], 0.0372 µM (active); in test [6], 0.0871 µM (active). Also, the Potency in [7] (TFE3-RCC UOK109 viability) is 3.72 µM (active). Further, the Z-AUC in [6] (setting [10]) is -2.37; in test [6] (measured here: PEO4 Z-AUC), -1.84. The z-score in test [7] (setting [11]) is -1.29; in test [7] (setting [12]) it was -2.06; in [7] (setting [13]), -1.66.

As for `CCC(=C(c1ccccc1)c1ccc(OCCN(C)C)cc1)c1ccccc1`, the Potency in test [1] is 26.4 µM (active); in [2], 23.5 µM (active); in [4] it was 20.9 µM (active); in test [5], 20.9 µM (active).

Regarding `COc1cc2c(cc1-c1c(C)noc1C)ncc1[nH]c(=O)n([C@H](C)c3ccccn3)c12`, the Potency in [1] was 14.8 µM (active); in test [2], 6.62 µM (active); in test [3], 7.43 µM (active); in test [4], 0.264 µM (active). The results for the Z-AUC in test [6], in [6] (setting [10]) and in test [6] (measured here: PEO4 Z-AUC) were -1.31 (inactive), -1.04 and -1.54, respectively.

Take `CCNC(=O)Nc1ccc2ncc(Nc3ccc(C)cc3)nc2n1`: the Potency was 3.72 µM (active) in [1], 0.935 µM (active) in [2] and 18.7 µM (active) in test [4]. The Potency entry in test [8] is “inactive”.

`Cc1nc2cnc3ccc(C#Cc4cccnc4)cc3c2n1-c1ccc(C(C)(C)C#N)cc1`: the Potency was 0.0132 µM (active) in test [1]; 0.0662 µM (active) in test [2]; 0.0833 µM (active) in test [3]; 0.372 µM (active) in [5]; 0.118 µM (active) in test [7] (TFE3-RCC UOK109 viability). The z-score in [7] (setting [11]) is -1.96; in [7] (setting [12]), -4.34; in [7] (setting [13]), -2.15.

In the case of `CNC(=O)c1ccc(N2C(=S)N(c3cnc(C#N)c(C(F)(F)F)c3)C(=O)C23CCC3)cc1F`, the Potency was 1.05 µM (active) in [1] and 0.833 µM (active) in test [2]. For the same compound, the Potency entry in test [8], in test [4] and in [5] was “inactive” in each case.

As for `COc1cc2c(Nc3ccc(NC(=O)c4ccccc4)cc3)ncnc2cc1OCCCN1CCOCC1`, the Potency in test [1] was 20.9 µM (active); in test [2], 16.6 µM (active); in test [3], 23.5 µM (active); in [4], 10.5 µM (active). Besides, the Z-AUC in test [6] was 0.665 (inactive); in test [6] (setting [10]), 0.378; in test [6] (measured here: PEO4 Z-AUC), -0.00174.

`CCS(=O)(=O)c1cccc(-c2cc(C(=O)NC3CCN(C)CC3)c(C)c3[nH]c4ncc(C)cc4c23)c1`: the Potency is 0.935 µM (active) in test [1], 1.66 µM (active) in test [2], 5.9 µM (active) in test [3] and 0.526 µM (active) in [4]. The Z-AUC in test [6] was -0.945 (inactive); in test [6] (setting [10]), -0.937; in [6] (measured here: PEO4 Z-AUC) it was -0.883.

For the compound `CC(C)(C)c1cc(NC(=O)Nc2ccc(-c3cn4c(n3)sc3cc(OCCN5CCOCC5)ccc34)cc2)no1`, the Potency in test [1] is 0.148 µM (active); in [8] it was 5.26 µM (active). Besides, the Potency entry in [2] was “inactive”. Besides, the Z-AUC in test [6] was 1.23 (inactive); in [6] (setting [10]), 0.804; in test [6] (measured here: PEO4 Z-AUC), 0.987.

For `COc1cc(C(=O)NS(=O)(=O)c2ccccc2C)ccc1Cc1cn(C)c2ccc(NC(=O)OC3CCCC3)cc12`, the Potency in [1] was 13.2 µM (active); in test [2], 13.2 µM (active); in test [3], 20.9 µM (active); in [4], 7.43 µM (active); in [5], 16.6 µM (active); in the test on 7G8, 12.6 µM (active). The Z-AUC in [6] was 1.83 (inactive); in test [6] (setting [10]) it was 1.16; in [6] (measured here: PEO4 Z-AUC), 1.3. Besides, the activity, negative = inhibition in test [9] is -4.29% (inactive). Further, the Potency result in the test with 3D7, in the test on AA1029, with AS120, with ATS95, in the test on C2A and in the test with CP185 was “inactive” throughout. Besides, the Potency result in the test on CP191 and in the test with CP192 was “inactive” in each case.
